Screens: PubChem BioAssay, several laboratories
Sampled rows, rich in hits. Any-hit rate of the full collection: about 4.8%.
DAX1 inh-1: NR0B1 (DAX1) inhibition | P51843 | HEK293 Gal4-DAX1 luciferase reporter, luminescence | inhibition, % at 6.75 µM | 0.99% of 340,000 active | AID 504766;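 active = inhibition above the mean over all tested compounds plus 3 SD, cut at about 4.2% in these data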;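 also: 0% = DAX1-transfected cells with DMSO and 100% = empty-vector control cells with DMSO; inhibition shows as a rise in luminescence from relieved DAX1 repression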
Target sequence (P51843 207-470 limits assumed): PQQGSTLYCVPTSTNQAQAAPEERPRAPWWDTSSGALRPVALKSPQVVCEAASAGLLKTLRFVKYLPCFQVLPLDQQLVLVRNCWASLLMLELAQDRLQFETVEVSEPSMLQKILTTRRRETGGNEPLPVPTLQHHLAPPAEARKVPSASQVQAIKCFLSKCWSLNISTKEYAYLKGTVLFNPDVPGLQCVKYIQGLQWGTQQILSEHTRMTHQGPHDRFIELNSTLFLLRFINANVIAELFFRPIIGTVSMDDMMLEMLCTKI
hgDAF12 agonist: hgDAF-12 agonism, primary luciferase screen; AID 687014; activation, % at 6.8 µM; 1.8% of 370,000 active; HEK293 GAL4-hgDAF12 UAS-luciferase reporter, agonist luminescence; normalized to butyrate control;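 active = activation above a cutoff set at the mean of all screened compounds plus 3 SD, cut at about 10% in these data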;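 also: 0% = DMSO wells and 100% = sodium butyrate wells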
Rev-erbA mod: Rev-erb alpha (human) modulation | P20393 | Rev-erbα–FITC-DNA binding, fluorescence polarization, 90 min | activity, % at 10 µM | 0.79% of 370,000 active | AID 1259318;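 active = activity above about 14%, limit read from the data; passing the limit was not always enough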;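 also: 0% = DMSO wells with 35 nM protein and 100% = DMSO wells with 750 nM protein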
hcDAF-12 act: activates DAF-12 receptor from parasite H. contortus; HEK293 hcDAF-12 lit1-tk-luc reporter, luminescence; 0% DMSO, 100% Δ7-dafachronic acid; activation, % at 6.8 µM; AID 652067; 1.4% of 370,000 active;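 active = activation above the mean of all tested compounds plus 3 SD, cut at about 5.5% in these data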;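 also: 100% = response to 3 µM Δ7-dafachronic acid high control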
DAX1 inh-2: DAX1 (NR0B1) inhibition, primary screen; HEK293T StAR-luciferase reporter, SF-1/DAX-1 repression relief; inhibition, % at 6.8 µM; 1.1% of 370,000 active;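 active = inhibition above the mean over all tested compounds plus 3 SD, cut at about 3.6% in these data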;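 also: 0% = DAX-1 cells with DMSO and 100% = cells lacking DAX-1 with DMSO; higher inhibition means more luminescence from relief of DAX-1 repression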
ssDAF-12 act: activates DAF-12 receptor from parasite S. stercoralis | HEK293 ssDAF-12/GRIP1 lit1-tk-luc reporter, luminescence; % of 3 µM dafachronic acid response | activation, % at 6.8 µM | 1% of 370,000 active | AID 652126;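 active = activation above the mean over all tested compounds plus 3 SD, cut at about 0.9% in these data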;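 also: 0% = DMSO-only wells and 100% = 3 µM delta7-dafachronic acid wells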
hgDAF12 ag: hgDAF-12 agonism, confirmation assay; shares compounds with hgDAF12 agonist; HEK293 GAL4-hgDAF12 luciferase reporter, agonist mode; percent of butyrate response; 80% of 3,300 active; activation, % at 6.8 µM;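 active = mean activation over triplicate wells above the hit cutoff derived from the earlier primary screen, cut at about 11% in these data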;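 also: 0% = DMSO low control and 100% = 2 mM sodium butyrate high control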
LXRb DAF12 ctr: LXR-beta agonism as DAF-12 counter-screen | 3,300 tested, under 10 active | shares compounds with hgDAF12 agonist | activation, % at 6.8 µM | AID 743051 | HEK293 Gal4-LXR luciferase reporter, 24 h;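 active = mean activation of the triplicate above a set limit carried over from the primary screen, none filed active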
An asterisk follows results filed as active; . = not tested or not shown.

SMILES	DAX1 inh-1	hgDAF12 agonist	Rev-erbA mod	hcDAF-12 act	DAX1 inh-2	ssDAF-12 act	hgDAF12 ag	LXRb DAF12 ctr
COc1ccc(Cn2cc(COC(=O)Nc3ccc(F)cc3)nn2)cc1	.	1	-2	-2	0	-1	.	.
O=C(/C=C/c1ccccc1)Nc1ccc(Cl)cn1	-2	14*	12	1	1	-1	20*	1
O=C(CCCCCN1C(=O)C2C3C=CC(C3)C2C1=O)Nc1ccc2ncccc2c1 (stereo not drawn)	.	0	1	1	-3	-1	.	.
CCn1cnc2cc(NC(=O)c3ccc(C)cc3)ccc21	1	14*	-1	2	2	1	11*	0
CCOC(=O)CNC(=O)CSc1nnc(-c2ccccc2)n1CC	.	2	-1	-1	0	-1	.	.
O=c1c(-c2ccc3c(c2)OCCO3)coc2cc(OC3OC(CO)C(O)C(O)C3O)ccc12 (stereo not drawn)	1	17*	-3	5.8*	4	0	14*	1
CCCNC(=O)c1cc(-c2ccco2)on1	2	47*	0	4	0	-1	37*	0
O=C(N/N=C/c1ccccc1Cl)c1cccc(F)c1	2	17*	-2	3	3.7*	0	13*	1
NC(=O)N/N=C/c1cc(Br)ccc1OCC(=O)NCc1ccccc1	0	0	-2	0	0	-1	.	.
Cc1ccc(/C=N/NC(=O)c2cccs2)o1	1	10	3	1	1	0	.	.
O=C(O)C(=O)/C(=C\c1ccc([N+](=O)[O-])cc1)c1ccc2ccccc2n1	2	22*	0	5	3	1	18*	1
Cc1ccc(NC(=S)NNC(=O)c2nn(C)c(C)c2Cl)cc1	6.5*	16*	-1	3	3	0	10	0
Cc1[nH]n(C(N)=S)c(=O)c1N=Nc1ccc(S(=O)(=O)N2CCCC2)cc1	2	3	4	-1	0	-1	.	.
Nn1c(SCC(=O)N2CCOCC2)nnc1-c1cc(-c2ccc(Cl)cc2)n[nH]1	.	-1	1	-2	0	-1	.	.
CCCC1CCC2(CC1)CCC2OC(=S)Nc1cccc(Cl)c1 (stereo not drawn)	.	-3	6	-2	.	-2	.	.
Nc1nc(N)nc(-c2ccc(Cl)c(Cl)c2)n1	4	21*	3	0	1	-1	18*	1
CC1CCc2nc3sc4c(c3c(N)c2C1)CCCC4 (stereo not drawn)	-1	14*	4	-1	3	0	11*	0
O=C(CC1CCCC1)N1CC[C@H]2[C@H](CCCN2Cc2ccc(F)cc2)C1	.	3	9	0	-1	-2	.	.
CC1=Nc2ccccc2N=C(NC(=O)c2ccccc2)C1c1ccc(Cl)cc1 (stereo not drawn)	1	18*	4	0	2	0	-3	0
O=C(Nc1ncccc1O)c1ccc(S(=O)(=O)NCc2ccco2)cc1	4	21*	-4	0	4.3*	0	20*	0
Cc1ccc(O)c(NC(=O)c2noc3c2CCCCC3)c1	1	4	3	0	1	0	.	.
Cc1ccnc(NC(=O)C2COc3ccccc3O2)c1 (stereo not drawn)	3	14*	0	3	3.8*	0	17*	1
CC(=Nc1ccc(Br)cc1)c1sc2ccccc2c1O	4	13*	3	6.0*	2	0	21*	1
O=C1NCCc2c1[nH]c1ccccc21	1	-1	0	-2	0	-1	.	.
Cc1ccc(-c2csc3nc[nH]c(=S)c23)cc1	-1	-4	6	-2	-1	-2	.	.
Cc1ccc2nc(C(C)(C)C)c(Cc3cccc(F)c3)n2c1	.	16*	-4	4	3.7*	2.2*	5	0
O=C(Cn1cnc2ccccc2c1=O)Nc1ccc2c(c1)OCCO2	4	17*	-4	5	3	0	14*	1
